# Results as given in the OligoGym collection.
# Target: VAX1
# Assay: pooled miR-30 sensor sort-seq; sequence = guide strand
# Conditions: shRNA
# Note: reference of the scale not given here.
row,Sequence,sensor-assay potency score (higher = more potent)
1,TTACTTTTGTTACAATCCTCAG,-1.22
2,TTGGGCAGGATGATCTCTCGGA,-0.0889
3,TGGAACTCCATCTCCAGCCGAT,-1
4,TTCTTTTGTTTTTTTATCCCGC,-0.672
5,TTTTGTTACAATCCTCAGCAGC,-0.447
6,TCTCGGACCAGGATCCGGCGGC,-0.716
7,TTTGTTTTTTTATCCCGCGTTT,-0.944
8,TTTTGTTTTTTTATCCCGCGTT,-0.396
9,TTCTTTATTGTTGGTCCGGGAG,-1.06
10,TTCTTCTGCTTGGTGCGCCGGT,-0.49
11,TACTTTTGTTACAATCCTCAGC,-0.412
12,TTTACTTTTGTTACAATCCTCA,-0.228

# Target: VDAC1
# Assay: as above
# Conditions: shRNA
row,Sequence,sensor-assay potency score (higher = more potent)
1,TTCTCTGTAAACGTCAGGCCGT,-0.7
2,TAGTGTATTGTCGGTATTCCAT,-0.621
3,TATCCTAAACCTATCAGGCTGG,-0.545
4,TAGGTGAGAAGGATGAATCGAA,0.744
5,TTAGAGTCTGAGTGTATCCTAA,-0.253
6,TCTGAGTGTATCCTAAACCTAT,-0.562
7,TCTTCCACAGTAATCTCGGTGC,-0.38
8,TTACTGTTTCCTGCTGTCCAGG,-1.19
9,TTCACTTTAGCCGAGAAGCAGG,-0.473
10,ATTCACATTAGTGTGAAGCTGG,0.0233
11,TTTGTTTTCAAATCAAGCTTTA,-0.535
12,TTTTGTTTTCAAATCAAGCTTT,-0.155
